# Measured values reported in PubChem BioAssay (NCATS).
# Records with an inconclusive call do not appear. Calls of active or inactive are those of the source. The call rests on the fitted dose curve; in most records, active means well fitted curve in the direction sought with a large enough effect in the signal ratio; inconclusive means small, poorly fitted or top-dose-only effect, or effect the other way, or a change in a side signal; inactive means no such curve, though single readings can be large or run the other way; the % refers to the signal ratio.
# Assay: Validation of Assay for Modulators of Lamin A Splicing (AID 1459);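 further: cells exposed to compound for two days before reading; ratio rise marks activators and ratio drop marks inhibitors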
# Procedure, shortened: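 Dual-reporter HeLa S3 line (lamin A-EGFP minigene, DsRed2) treated with compounds 48 hrs, 0.5% DMSO final. Endpoint: EGFP/DsRed2 total intensity ratio from laser-scanning microplate cytometry.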
compound,measurement,value
NCCCC(=O)O,outcome,inactive
